# In PubChem BioAssay (EPA / NIEHS):
# Inconclusive results are not listed. The source made the active and inactive calls. The calls were made as follows: active = hit-call score of the fitted dose curve at least 0.9, where 1 is the maximum; inconclusive = response in the unintended direction; inactive = score below 0.9.
# Target: Peroxisome proliferator-activated receptor gamma (Homo sapiens) (UniProt P37231)
# Experiment: ATG_hPPARg_XSP1: Attagene TRANS-FACTORIAL Multi-Species (XSP1) HepG2 Assay for human Peroxisome Proliferator-activated Receptor gamma (PPARg) (AID 2283800)
# Method: ATG_XSP1_multi-species_TRANS is a cell-based, multiplexed assay created by modifying the existing Attagene TRANS-FACTORIAL system to include a panel of nuclear receptors from some or all the following species: human (Homo sapiens), mouse (Mus musculus), frog (Xenopus laevis), zebrafish (Danio rerio), chicken (Gallus gallus), and turtle (Chrysemys picta). The ECOTOX-FACTORIAL format uses HepG2, a human liver cell line, with measurements taken at 24 hours after chemical dosing in a 24-well plate. Xsp1 included 3 nM 6-alpha-fluorotestosterone to partially stimulate the androgen receptor.ATG_hPPARg_XSP1 is one of 29 assay components measured or calculated from the ATG_XSP1_multi-species_TRANS assay. It is designed to make measurements of mRNA induction, a form of inducible reporter, as detected with fluorescence intensity signals by Reverse transcription polymerase chain reaction (RT-PCR) and Capillary electrophoresis technology.The assay endpoint ATG_hPPARg_XSP1 was analyzed in the positive analysis fitting direction relative to DMSO as the negative control and baseline of activity. Using a type of inducible reporter, measures of mRNA for gain-of-signal activity can be used to understand the reporter gene at the transcription factor-level as they relate to the gene PPARg. Furthermore, this assay endpoint can be referred to as a primary readout, because this assay has produced multiple assay endpoints where this one serves a reporter gene function. To generalize the intended target to other relatable targets, this assay endpoint is annotated to the nuclear receptor intended target family, where the subfamily is non-steroidal.
# Human liver HepG2 cells are transiently transfected with multiple reporter transcription units (MRTUs) in 6-well plates using FuGene 6 reagent (Roche; 3 ml FuGene/1 mg DNA). The MRTU constructs are regulated by a cis-regulating element (promoter). […] A major difference between the CIS and TRANS system is that in CIS activities of endogenous TFs are measured, whereas the TRANS assay evaluates changes in activities of exogenous, chimeric NR-Gal4 proteins. […] At the end of 24 hour incubation, total RNA was isolated using TriZol reagent (Invitrogen). The isolated RNA is then reverse-transcribed using oligo(dT) primer and Mo-MLV reverse transcriptase (Invitrogen) with DNAse I (Ambion) treatment for 30 min. The one-tenth of the produced cDNA was amplified by PCR using Taq DNA polymerase (Invitrogen) and two reporter sequence-specific primers. The PCR products were fluorescently labeled by primer extension with 6-arboxyfluorescein (6-FAM) 5'-labeled reporter sequence-specific primer (2 min at 95 C, 20 s at 68 C and 10 min at 72 C) and these products were digested with 5U of HpaI (New England Biolabs) for 2h at 37 C. The fragments were purified using Qiaquick PCR columns (Qiagen), analyzed on an ABI 3130xL genetic analyzer (Applied Biosystems) with peak positions identified by using a set of X-rhodamine (ROX)-labeled MapMarker1000 molecular weight standards (BioVentures). The raw capillary electrophoresis data was processed using Attagraph software (Attagene).
# Chain of Peroxisome proliferator-activated receptor gamma (Homo sapiens) (P37231 whole entry, looked up): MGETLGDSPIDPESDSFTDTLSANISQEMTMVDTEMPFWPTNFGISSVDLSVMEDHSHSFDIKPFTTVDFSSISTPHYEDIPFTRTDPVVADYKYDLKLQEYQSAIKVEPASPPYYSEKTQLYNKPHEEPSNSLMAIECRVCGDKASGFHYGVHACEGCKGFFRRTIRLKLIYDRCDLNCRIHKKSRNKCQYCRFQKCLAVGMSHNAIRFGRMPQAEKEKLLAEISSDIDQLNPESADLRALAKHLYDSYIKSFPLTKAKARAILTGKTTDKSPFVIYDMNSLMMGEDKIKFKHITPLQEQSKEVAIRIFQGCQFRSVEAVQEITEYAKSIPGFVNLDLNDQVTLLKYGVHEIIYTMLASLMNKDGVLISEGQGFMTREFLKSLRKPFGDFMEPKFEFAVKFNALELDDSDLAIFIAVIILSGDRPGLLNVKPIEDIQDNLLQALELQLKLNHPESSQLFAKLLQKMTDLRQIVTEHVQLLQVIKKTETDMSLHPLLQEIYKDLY
Structure (SMILES),AC50,outcome
CC(C)(C)c1ccc(CSc2cnn(C(C)(C)C)c(=O)c2Cl)cc1,0.387 µM (active),–
CC(C)Oc1cc(-n2nc(C(C)(C)C)oc2=O)c(Cl)cc1Cl,12.7 µM (active),–
CCCCC(CC)COC(=O)c1ccccc1C(=O)OCC(CC)CCCC (centres undefined),8.96 µM (active),–
CCCN(CCC)c1c([N+](=O)[O-])cc(S(N)(=O)=O)cc1[N+](=O)[O-],46.9 µM (active),–
CCCC1COC(Cn2cncn2)(c2ccc(Cl)cc2Cl)O1 (centres undefined),11.8 µM (active),–
OC(c1ccc(Cl)cc1)(c1cncnc1)c1ccccc1Cl (centres undefined),–,inactive
CCOP(=S)(OCC)SCn1c(=O)oc2cc(Cl)ccc21,–,inactive
COC(=O)N(OC)c1ccccc1COc1ccn(-c2ccc(Cl)cc2)n1,3.24 µM (active),–
C#CCOS(=O)OC1CCCCC1Oc1ccc(C(C)(C)C)cc1 (centres undefined),26.1 µM (active),–
CCCCNC(=O)OCC#CI,11.1 µM (active),–
CON(C)C(=O)Nc1ccc(Cl)c(Cl)c1,100 µM (active),–
COc1ccc(C(c2ccc(OC)cc2)C(Cl)(Cl)Cl)cc1,–,inactive
CCCCOC(=O)c1ccccc1C(=O)OCCCC,27.5 µM (active),–
COP(=S)(OC)Oc1nc(Cl)c(Cl)cc1Cl,2.29 µM (active),–
